The entries come from a sample that favours hits as a whole.
Cycloheximide cs = counter-screen for Shiga toxin inhibitors: cycloheximide protein synthesis inhibition; cell reporter, cycloheximide protein synthesis inhibition counterscreen; max response, %; actives 12% (n = 300,000); AID 2314; in the data active means max response mostly above about 13%, no sharp cut-off; inactive means mostly below about 14%; further: read at 38.3 µM for the half of the compounds with a filed dose; 0% is about no effect
NS1 function inh = blocks influenza NS1 protein function | Potency, µM (highest dose often 46.1 µM), without a hit: top-dose activity, positive = more growth | actives 0.4% (n = 270,000) | AID 2326; further: potency means the concentration at half of the fitted maximal effect; actives are rising curves; nearly all actives have a fitted effect of over 50% in size
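S. cerevisiae expressing influenza A NS1, grown in glucose, washed, then diluted 1:100 into pH 6.0 -URA galactose medium with 23 nl compound. Growth recovery read as OD600; NS1-free strain serves as control.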
LmPK inh = LmPK (Leishmania mexicana) enzyme inhibition | actives 0.37% (n = 290,000) | purified LmPK, Kinase-Glo ATP luminescence, 1 h | Potency, µM (doses to about 57.5 µM), without a hit: at the top dose activity change, negative = inhibition, hits mostly inhibitors | Q27686 | AID 1721; active means well fitted curve in the direction sought with a large enough effect; inconclusive means small, poorly fitted or top-dose-only effect, or another doubt; inactive means no such curve, though single readings can be large; an effect the other way counts as inactive or inconclusive; further: potency means the concentration at half of the fitted maximal effect; on the % scale 0 is the no-effect control and ±100 the full control effect
Target sequence (Q27686 whole entry, looked up): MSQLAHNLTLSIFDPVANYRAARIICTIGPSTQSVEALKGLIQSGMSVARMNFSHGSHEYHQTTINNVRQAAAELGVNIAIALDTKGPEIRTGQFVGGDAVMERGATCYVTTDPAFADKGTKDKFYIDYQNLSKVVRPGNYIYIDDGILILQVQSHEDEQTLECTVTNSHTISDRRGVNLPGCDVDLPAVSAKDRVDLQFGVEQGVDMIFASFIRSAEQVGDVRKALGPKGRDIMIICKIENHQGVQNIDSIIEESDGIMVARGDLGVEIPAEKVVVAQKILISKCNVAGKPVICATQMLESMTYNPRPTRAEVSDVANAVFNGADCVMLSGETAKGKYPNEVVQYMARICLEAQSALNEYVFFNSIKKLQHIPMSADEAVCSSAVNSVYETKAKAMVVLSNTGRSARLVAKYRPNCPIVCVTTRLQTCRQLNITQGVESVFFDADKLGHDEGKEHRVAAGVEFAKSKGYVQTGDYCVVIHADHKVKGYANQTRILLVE
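Screened at intermediate enzyme activity to detect both inhibitors and activators: LmPK at 0.1 nM, with a 0.5 nM enzyme column as activation reference. PEP 0.5 mM, ADP 0.1 mM; ATP detected by luminescence after 1 h.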
Shiga toxin inh = Shiga toxin inhibition. Vero cells, Shiga toxin protein synthesis inhibition reporter. inhibition, % at 38.7 µM. actives 9.2% (n = 290,000). AID 2315; in the data active means inhibition mostly above about 28%, no sharp cut-off; inactive means mostly below about 43%; further: 0% is about no effect
SARS PLP yeast = inhibitors of SARS-CoV papain-like protease in yeast; S. cerevisiae expressing SARS-CoV PLpro, growth rescue; Potency, µM (highest dose often 32.9 µM), without a hit: at the highest dose activity, positive = growth rescue, most hits filed as activators; actives 0.19% (n = 330,000); further: potency means the concentration at half of the fitted maximal effect; 0% is about no effect; nearly all actives have a fitted effect of over 55% in size
TbPYK inhibitor = inhibitors of Trypanosoma brucei pyruvate kinase | Q57TT1 | actives 0.12% (n = 410,000) | TbPYK enzyme, Kinase-Glo Plus ATP luminescence, 45 min | Potency, µM (doses to about 76.8 µM), inactives show at the highest dose activity, negative = inhibition, most hits filed as inhibitors | AID 624173; active means well fitted curve in the direction sought with a large enough effect; inconclusive means small, poorly fitted or top-dose-only effect, or another doubt; inactive means no such curve, though single readings can be large; an effect the other way counts as inactive or inconclusive; further: potency means the concentration at half of the fitted maximal effect; on the % scale 0 is the no-effect control and ±100 the full control effect; nearly all actives have a fitted effect of over 50% in size
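ADP (130 uM final) triggers the TbPYK reaction after compound addition; incubation is 45 min at room temperature. Kinase-Glo Plus is then added and luminescence imaged. Normalized data are fitted to concentration-effect curves.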
* hit, by the source's call; [ ] = dose if it differs, or a comment. Unless noted, the call rests on the fitted dose curve.

What do the screens show for `Cn1c(=O)c2cc(NC(=O)OCCF)ccc2n1Cc1cccc(C(F)(F)F)c1`?
TbPYK inhibitor: -4%

What do the screens show for `Cc1ccc2c(c1)[nH]c1c(=O)n(Cc3ccco3)cnc12`?
Cycloheximide cs: 21*; NS1 function inh: 0%; LmPK inh: 0%; Shiga toxin inh: 35; SARS PLP yeast: -4%; TbPYK inhibitor: -19%

How did CC1C(=O)Nc2ccc(S(=O)(=O)NCc3ccc(N(C)C)cc3)cc2NC1=O (configuration not stated) do in these assays?
TbPYK inhibitor: 4%

How did CCCC(=O)N1CCN(c2nc3ccc(CC)cc3s2)CC1 do in these assays?
Cycloheximide cs: 36*; NS1 function inh: -19%; LmPK inh: -7%; Shiga toxin inh: 134*; SARS PLP yeast: -2%; TbPYK inhibitor: 0%

Results for Cc1ccc2c(c1)NC(=O)c1cccnc1N2 ?
Cycloheximide cs: 51*; NS1 function inh: -13%; LmPK inh: -24%; Shiga toxin inh: 97; SARS PLP yeast: 0%; TbPYK inhibitor: -9%

What do the screens show for `O=C1CCCC/C1=C\Nc1ccc(Cl)cn1`?
Cycloheximide cs: 27*; NS1 function inh: -45%; LmPK inh: -10%; Shiga toxin inh: 61*; SARS PLP yeast: inconclusive; TbPYK inhibitor: -12%

How did CCOc1cccc(C(=O)NC(=S)Nc2ccc3c(c2)OCCO3)c1 do in these assays?
Cycloheximide cs: 61*; LmPK inh: -2%; Shiga toxin inh: 113*; SARS PLP yeast: 13%; TbPYK inhibitor: 1%

How did CN(C(=O)c1nn(C)c2c1CSc1ccccc1-2)c1ccc(F)cc1 do in these assays?
Cycloheximide cs: -2; NS1 function inh: -23%; LmPK inh: 3%; Shiga toxin inh: -3; SARS PLP yeast: -28%; TbPYK inhibitor: -12%

Results for N#C/C(=N\Nc1ccccc1[N+](=O)[O-])C(=N)N1CCCCC1 ?
Cycloheximide cs: 31*; LmPK inh: -2%; Shiga toxin inh: 67*; SARS PLP yeast: -4%; TbPYK inhibitor: -2%

Results for OCc1c(Cl)nc2ccccn12 ?
Cycloheximide cs: -1; NS1 function inh: -3%; LmPK inh: -11%; Shiga toxin inh: -6; SARS PLP yeast: 2%; TbPYK inhibitor: 7%

How did CC(=O)NCCN=C(C)c1sc2ccccc2c1O do in these assays?
Cycloheximide cs: 24*; NS1 function inh: 10%; LmPK inh: 0%; Shiga toxin inh: active; SARS PLP yeast: 5%; TbPYK inhibitor: 71%

What do the screens show for `CCN(Cc1ccccc1)C(=O)C1CCN(C(=O)Nc2ccccc2)CC1`?
Cycloheximide cs: -2; NS1 function inh: 0%; LmPK inh: -2%; Shiga toxin inh: -10; SARS PLP yeast: -1%; TbPYK inhibitor: -8%

How did N/C(=N\OC(=O)c1ccc2c(c1)OCO2)c1cccc(Br)c1 do in these assays?
Cycloheximide cs: 30*; NS1 function inh: -68%; LmPK inh: 13µM*; Shiga toxin inh: 87*; SARS PLP yeast: -6%; TbPYK inhibitor: -30%

Results for Cc1cc2ncc(-c3ccccc3)nc2cc1C ?
Cycloheximide cs: 39*; NS1 function inh: -13%; LmPK inh: -30%; Shiga toxin inh: 106*; SARS PLP yeast: 0%; TbPYK inhibitor: -9%

Results for NC(=O)C(c1ccc(Br)cc1)c1ccc(C(=O)c2ccccc2)cc1 (configuration not stated) ?
Cycloheximide cs: 23*; NS1 function inh: -2%; LmPK inh: 6%; Shiga toxin inh: -7; SARS PLP yeast: -2%; TbPYK inhibitor: 0%

How did CCCCOc1ccc(C(=O)NCC(=O)N2CC=C(c3ccccc3)CC2)cc1 do in these assays?
SARS PLP yeast: 28%; TbPYK inhibitor: -3%

How did c1cc2c(cnc3cscc32)s1 do in these assays?
Cycloheximide cs: 16*; NS1 function inh: 17%; LmPK inh: -9%; Shiga toxin inh: 19; SARS PLP yeast: -1%; TbPYK inhibitor: 1%

What do the screens show for `O=C(N[C@H]1CC1c1ccccc1)c1ccc([N+](=O)[O-])cc1` (some centres not stated)?
Cycloheximide cs: 46*; NS1 function inh: -4%; LmPK inh: -10%; Shiga toxin inh: 112*; SARS PLP yeast: -4%; TbPYK inhibitor: -1%

How did CCOC(=O)C1(C)C=C(Nc2cccc(C)c2)C(=O)N1c1ccccc1 (configuration not stated) do in these assays?
TbPYK inhibitor: 0%

What do the screens show for `c1ccc(-c2nccnc2-c2ccccc2)cc1`?
Cycloheximide cs: 13; NS1 function inh: -48%; LmPK inh: 0%; Shiga toxin inh: 2; SARS PLP yeast: -2%; TbPYK inhibitor: 0%

What do the screens show for `Cc1cccc(OCCNc2cc(N3CCN(C)CC3)ccc2[N+](=O)[O-])c1`?
Cycloheximide cs: -3; NS1 function inh: 0%; LmPK inh: 0%; Shiga toxin inh: -14; SARS PLP yeast: 4%; TbPYK inhibitor: 16%

Results for CCc1nnc2c3cnn(-c4ccc(C)c(C)c4)c3ncn12 ?
NS1 function inh: -5%

What do the screens show for `CC(=O)N/N=C/c1c(C)[nH]n(-c2ccccc2)c1=O`?
Cycloheximide cs: -5; LmPK inh: -3%; Shiga toxin inh: 7; SARS PLP yeast: -3%; TbPYK inhibitor: -2%

Results for Cc1ccc(NC(=O)Cc2nnc(SCC(=O)NC3=NCCS3)n2C)cc1 ?
Cycloheximide cs: -7; NS1 function inh: 11%; LmPK inh: -2%; Shiga toxin inh: -5; SARS PLP yeast: -12%; TbPYK inhibitor: -3%

How did CN(CCC1CCCCO1)C(=O)CCc1nnc(Cc2c[nH]c3ccccc23)o1 (configuration not stated) do in these assays?
Cycloheximide cs: -3; NS1 function inh: 12%; LmPK inh: -7%; Shiga toxin inh: 8; SARS PLP yeast: 27%; TbPYK inhibitor: -9%

Results for O=C(O)c1cc(-c2ccc(Cl)s2)nc2ccccc12 ?
Cycloheximide cs: 14; LmPK inh: 5%; Shiga toxin inh: 54*; SARS PLP yeast: -3%; TbPYK inhibitor: -15%

Results for COc1ccc(S(=O)(=O)N2CCNCC2)cc1 ?
Cycloheximide cs: -1; NS1 function inh: 6%; LmPK inh: 4%; Shiga toxin inh: -7; SARS PLP yeast: 0%; TbPYK inhibitor: 3%

What do the screens show for `COC(=O)c1ccc(NC(=O)C2CC(=O)N(c3ccc(C)cc3)C2)cc1` (configuration not stated)?
Cycloheximide cs: 17*; NS1 function inh: -5%[9.22 µM]; LmPK inh: 2%; Shiga toxin inh: 21; SARS PLP yeast: 5%; TbPYK inhibitor: 0%

Screening results: PubChem BioAssay, National Center for Advancing Translational Sciences (NCATS)
